Test results as given in PubChem BioAssay (Tox21).
“And” between values parts separate entries of the source, which are not always exact repeats. Equal entries are not always repeated. Records with an inconclusive call do not appear. A call without a number means that no potency is given here. The source made the active and inactive calls. Unless noted, calls come from the whole dose curve; as a rule, active = well fitted curve in the direction sought with a large enough effect in the repeat runs; inconclusive = weak or mixed curves; inactive = no such curve, though single readings can be large; an effect the other way counts as inactive or inconclusive.

Columns and labels:
[1] = qHTS assay to identify small molecule antagonists of the estrogen receptor alpha (ER-alpha) signaling pathway using the BG1 cell line in the presence of 0.1 nM 17-beta-estradiol - cell viability counter screen (AID 1259241); note: nearly all actives have a fitted effect of over 40% in size; note: potency is the fitted concentration of half-maximal effect
Procedure, shortened: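 Estradiol-stimulated (0.1 nM) VM7Luc4E2 cells exposed to compounds 22 hr; viability measured by fluorescence of cleaved CellTiter-Fluor substrate after 30 min.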

[2] = qHTS assay to identify small molecule antagonists of the androgen receptor (AR) signaling pathway using the MDA cell line in the presence of 0.5 nM R1881 - cell viability counter screen (AID 1259242); note: nearly all actives have a fitted effect of over 45% in size; note: potency is the fitted concentration of half-maximal effect
Procedure, shortened: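 Steps: plate MDA-kb2 cells, rest 5 hr at 37C without CO2; pin in compounds in DMSO; add R1881 to 0.5 nM final; incubate 16 hr; add CellTiter-Fluor, 30 min; read fluorescence.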

[3] = target: Estrogen receptor (Homo sapiens) (UniProt P03372); experiment: qHTS assay to identify small molecule antagonists of the estrogen receptor alpha (ER-alpha) signaling pathway using the BG1 cell line in the presence of 0.1 nM 17-beta-estradiol (AID 1259244); note: nearly all actives have a fitted effect of over 50% in size; note: potency is the fitted concentration of half-maximal effect
Estrogen receptor (Homo sapiens), sequence (P03372 whole entry, looked up): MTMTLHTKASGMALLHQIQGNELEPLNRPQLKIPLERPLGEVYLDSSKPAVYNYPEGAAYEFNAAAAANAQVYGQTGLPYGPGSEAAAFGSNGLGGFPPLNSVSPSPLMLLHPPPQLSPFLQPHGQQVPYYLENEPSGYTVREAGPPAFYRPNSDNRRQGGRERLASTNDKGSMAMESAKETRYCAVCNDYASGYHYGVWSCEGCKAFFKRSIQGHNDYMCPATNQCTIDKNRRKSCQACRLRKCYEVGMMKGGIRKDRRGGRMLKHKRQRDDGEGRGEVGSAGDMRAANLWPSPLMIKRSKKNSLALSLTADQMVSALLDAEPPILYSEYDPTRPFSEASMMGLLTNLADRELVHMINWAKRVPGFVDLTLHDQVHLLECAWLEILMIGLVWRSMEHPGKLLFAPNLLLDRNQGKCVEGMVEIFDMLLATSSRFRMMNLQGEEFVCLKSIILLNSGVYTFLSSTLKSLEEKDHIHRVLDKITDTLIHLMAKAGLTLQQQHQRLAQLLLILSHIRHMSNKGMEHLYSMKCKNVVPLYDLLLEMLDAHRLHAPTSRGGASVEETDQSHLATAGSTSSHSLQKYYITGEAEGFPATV
Procedure, shortened: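 Antagonist mode: compounds in DMSO are pinned onto VM7Luc4E2 reporter cells, 0.1 nM final 17beta-estradiol is added, and after 22 h at 37C luciferase luminescence is measured with ONE-Glo.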

[4] = qHTS assay to identify small molecule HDAC inhibitors (AID 1259364); note: potency is the fitted concentration of half-maximal effect;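 note: wild-type HCT-116 cells with endogenous class I/II HDAC activity; nearly all actives have a fitted effect of over 45% in size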
Procedure, shortened: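 Cells (HCT-116, wild type) are seeded at 1,500 per well, incubated overnight, treated with compound in DMSO for 2 hr, then developed with HDAC-Glo I/II reagent for 30 min at room temperature.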

[5] = qHTS assay to identify small molecule HDAC inhibitors - cell viability counter screen (AID 1259365); note: nearly all actives have a fitted effect of over 50% in size; note: potency is the fitted concentration of half-maximal effect
Procedure, shortened: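 After overnight seeding at 1,500 cells per well, wild-type HCT-116 cultures took up compounds in DMSO for 2hr at 37 C. Viable cell content came from luminescence with CellTiter-Glo.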

[6] = qHTS assay to identify small molecule agonists of the sonic hedgehog signaling (Shh) pathway - cell viability counter screen (AID 1259366); note: nearly all actives have a fitted effect of over 50% in size; note: potency is the fitted concentration of half-maximal effect
Procedure, shortened: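 Same-well cytotoxicity read. Gli1-Luc reporter 3T3 cells; compounds 24hr, 37C/5% CO2; CellTiter-Fluor fluorescence.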

[7] = qHTS assay to identify small molecule antagonists of the sonic hedgehog signaling (Shh) pathway - cell viability counter screen (AID 1259367); note: nearly all actives have a fitted effect of over 55% in size; note: potency is the fitted concentration of half-maximal effect
Procedure, shortened: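 Conditioned medium drove Shh signaling in 3T3 Gli1-Luc cells exposed to compounds at 37C and 5% CO2. Viability was determined from CellTiter-Fluor fluorescence, with reagent incubated 1 hr after 23 hr of treatment.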

[8] = qHTS assay to identify small molecule agonists of the sonic hedgehog signaling (Shh) pathway (AID 1259368; calls by dose curve;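 note: NIH/3T3-derived 3T3Gli1-Luc cells carrying a stable Gli1-driven firefly luciferase reporter; series mostly up to about 92 µM; nearly all actives have a fitted effect of over 15% in size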)
Procedure, shortened: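 Cells of a mouse NIH/3T3 clone stably expressing luciferase under the Gli1 transcriptional response element are exposed to test chemicals for 24 hr at 37 C. Pathway activation is detected as a rise in luminescence.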

[9] = qHTS assay to identify small molecule antagonists of the sonic hedgehog signaling (Shh) pathway (AID 1259369; calls by dose curve; note: nearly all actives have a fitted effect of over 45% in size; note: potency is the fitted concentration of half-maximal effect)
Procedure, shortened: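 Cells are plated and held 4hr at 37 C, compounds (DMSO) are pinned in, conditioned medium is added to stimulate the pathway, and after 24hr luciferase reagent is added for 30min before luminescence is read.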

[10] = qHTS assay to identify small molecule agonists of the estrogen receptor beta (ER-beta) signaling pathway - cell viability counter screen (AID 1259380); note: nearly all actives have a fitted effect of over 30% in size; note: potency is the fitted concentration of half-maximal effect
Procedure, shortened: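 Cytotoxicity is measured in parallel with the reporter screen: after 16 hr compound exposure at 37C and a 2 hr LiveBLAzer step, CellTiter-Glo is added to the same ER-beta-UAS-bla HEK293T wells and luminescence read after 30 min.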

[11] = qHTS assay to identify small molecule antagonists of the estrogen receptor beta (ER-beta) signaling pathway - cell viability counter screen (AID 1259382); note: nearly all actives have a fitted effect of over 55% in size; note: potency is the fitted concentration of half-maximal effect
Procedure, shortened: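 Cytotoxicity counter screen multiplexed with the beta-lactamase antagonist assay: GripTite HEK293T ER-beta-bla cells were treated 16 hr with test chemicals in the presence of 1nM 17-beta-estradiol, and viability was measured by CellTiter-Glo.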

[12] = target: Estrogen receptor (Homo sapiens) (UniProt P03372); experiment: qHTS assay to identify small molecule agonists of the estrogen receptor alpha (ER-alpha) signaling pathway in the presence of an antagonist (AID 1259383; calls by dose curve; note: nearly all actives have a fitted effect of over 15% in size; note: potency is the fitted concentration of half-maximal effect; for activation: top concentration of the series differs between compounds)
Procedure, shortened: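 Agonist-mode confirmation in the presence of the ER antagonist ICI-182,780 at 10.0nM final. Breast-derived VM7Luc4E2 reporter cells were exposed to compounds for 22hr, and ERE-driven luciferase was quantified by luminescence.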

[13] = qHTS assay to identify small molecule phospholipidosis (PLD) inducers (AID 1259344; active = well fitted curve in the direction sought with a large enough effect; an effect the other way counts as inactive or inconclusive)
Procedure, shortened: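 After 4 h attachment on collagen I, HepG2 cells were dosed with compound alongside LipidTOX Red, kept 24 h at 37 C, fixed, and imaged for lamellar phospholipid pits.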

[14] = target: Estrogen receptor beta (Homo sapiens) (UniProt Q92731); experiment: qHTS assay to identify small molecule agonists of the estrogen receptor beta (ER-beta) signaling pathway (AID 1259377; active = well fitted activation curve with a large enough effect in the signal ratio in the repeat runs, not every such curve was filed as active; the % refers to the signal ratio)
Estrogen receptor beta (Homo sapiens), sequence (Q92731 whole entry, looked up): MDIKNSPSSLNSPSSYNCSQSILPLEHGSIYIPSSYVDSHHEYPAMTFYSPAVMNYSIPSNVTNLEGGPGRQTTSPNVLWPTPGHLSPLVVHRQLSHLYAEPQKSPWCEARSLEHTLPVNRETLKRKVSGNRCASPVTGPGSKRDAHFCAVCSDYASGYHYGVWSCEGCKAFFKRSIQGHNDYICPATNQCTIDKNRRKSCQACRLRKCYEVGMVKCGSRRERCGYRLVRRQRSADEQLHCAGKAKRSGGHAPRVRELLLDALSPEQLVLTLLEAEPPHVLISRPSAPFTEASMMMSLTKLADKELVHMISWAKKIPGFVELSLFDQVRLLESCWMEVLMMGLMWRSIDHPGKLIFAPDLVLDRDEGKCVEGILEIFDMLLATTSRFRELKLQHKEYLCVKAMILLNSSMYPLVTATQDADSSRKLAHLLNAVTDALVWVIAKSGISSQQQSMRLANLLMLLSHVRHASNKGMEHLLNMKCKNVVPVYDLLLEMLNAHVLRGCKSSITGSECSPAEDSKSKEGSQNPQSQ
Procedure, shortened: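 Read-out: beta-lactamase FRET fluorescence. Cell line: ER-beta-UAS-bla HEK293T in 2% charcoal-stripped FBS. Exposure: 16 hr at 37C. Substrate step: 2 h at room temperature.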

[15] = target: Estrogen receptor beta (Homo sapiens) (UniProt Q92731); experiment: qHTS assay to identify small molecule antagonists of the estrogen receptor beta (ER-beta) signaling pathway (AID 1259378; active = well fitted inhibition curve with a large enough effect in the signal ratio in the repeat runs, not every such curve was filed as active; the % refers to the signal ratio)
Procedure, shortened: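 ER-beta-UAS-bla HEK293T (GripTite) cells in 2% charcoal-stripped FBS medium were preincubated 6 hr at 37C, dosed with compound, then stimulated with 1 nM E2 (final) for 16 hr; beta-lactamase reporter read by B/G FRET fluorescence after 2 hr substrate loading.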

[16] = target: Androgen receptor (Homo sapiens) (UniProt P10275); experiment: qHTS assay to identify small molecule agonists of the androgen receptor (AR) signaling pathway in the presence of an antagonist (AID 1259381; calls by dose curve; note: nearly all actives have a fitted effect of over 15% in size)
Androgen receptor (Homo sapiens), sequence (P10275 whole entry, looked up): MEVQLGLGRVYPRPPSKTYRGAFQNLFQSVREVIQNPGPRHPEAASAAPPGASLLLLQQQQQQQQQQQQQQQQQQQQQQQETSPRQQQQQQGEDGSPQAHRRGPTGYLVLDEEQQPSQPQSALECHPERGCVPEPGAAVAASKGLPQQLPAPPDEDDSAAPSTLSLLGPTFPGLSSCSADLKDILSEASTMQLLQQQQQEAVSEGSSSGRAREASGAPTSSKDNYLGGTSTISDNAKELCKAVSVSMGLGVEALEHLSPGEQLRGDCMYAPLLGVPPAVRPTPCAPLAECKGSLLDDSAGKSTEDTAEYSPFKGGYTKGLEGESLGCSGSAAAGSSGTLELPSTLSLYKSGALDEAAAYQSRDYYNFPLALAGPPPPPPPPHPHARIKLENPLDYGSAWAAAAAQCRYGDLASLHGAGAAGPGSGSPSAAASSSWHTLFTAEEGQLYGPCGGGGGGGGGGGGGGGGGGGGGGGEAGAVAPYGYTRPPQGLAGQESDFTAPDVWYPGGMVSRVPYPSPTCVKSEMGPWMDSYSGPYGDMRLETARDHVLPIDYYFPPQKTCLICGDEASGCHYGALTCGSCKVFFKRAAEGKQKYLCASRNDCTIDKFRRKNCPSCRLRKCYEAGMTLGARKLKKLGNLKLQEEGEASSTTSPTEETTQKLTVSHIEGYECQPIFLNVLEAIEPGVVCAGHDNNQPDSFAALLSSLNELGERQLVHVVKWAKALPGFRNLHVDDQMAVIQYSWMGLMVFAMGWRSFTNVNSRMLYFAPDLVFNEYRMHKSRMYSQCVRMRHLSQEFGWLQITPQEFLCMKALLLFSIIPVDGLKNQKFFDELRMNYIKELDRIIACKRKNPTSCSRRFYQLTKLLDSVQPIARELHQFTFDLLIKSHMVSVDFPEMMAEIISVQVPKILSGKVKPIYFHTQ
Procedure, shortened: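 Agonist-mode confirmation screen: human MDA-kb2 cells stably expressing luciferase under an MMTV promoter bearing AR and GR response elements, co-treated with 3.0uM nilutamide (final). Luminescence measured after 16hr compound incubation.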

[17] = qHTS assay to identify small molecule agonists or antagonists of the thyroid stimulating hormone receptor (TSHR) signaling pathway - wild type cell line counter screen (AID 1259384; calls by dose curve)
Procedure, shortened: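 Wild-type HEK293 cells were plated 18 h at 37 C/5% CO2, pin-dosed with compound plus Ro20-1724 medium, held 30 min at room temperature, then given cAMP-d2 and anti-cAMP-cryptate; fluorescence was read after 1 h. Fifteen concentrations, triplicate.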

[18] = target: Thyrotropin receptor (Homo sapiens) (UniProt P16473); experiment: qHTS assay to identify small molecule antagonists of the thyroid stimulating hormone receptor (TSHR) signaling pathway (AID 1259385; calls by dose curve; note: nearly all actives have a fitted effect of over 20% in size; note: potency is the fitted concentration of half-maximal effect)
Thyrotropin receptor (Homo sapiens), sequence (P16473 whole entry, looked up): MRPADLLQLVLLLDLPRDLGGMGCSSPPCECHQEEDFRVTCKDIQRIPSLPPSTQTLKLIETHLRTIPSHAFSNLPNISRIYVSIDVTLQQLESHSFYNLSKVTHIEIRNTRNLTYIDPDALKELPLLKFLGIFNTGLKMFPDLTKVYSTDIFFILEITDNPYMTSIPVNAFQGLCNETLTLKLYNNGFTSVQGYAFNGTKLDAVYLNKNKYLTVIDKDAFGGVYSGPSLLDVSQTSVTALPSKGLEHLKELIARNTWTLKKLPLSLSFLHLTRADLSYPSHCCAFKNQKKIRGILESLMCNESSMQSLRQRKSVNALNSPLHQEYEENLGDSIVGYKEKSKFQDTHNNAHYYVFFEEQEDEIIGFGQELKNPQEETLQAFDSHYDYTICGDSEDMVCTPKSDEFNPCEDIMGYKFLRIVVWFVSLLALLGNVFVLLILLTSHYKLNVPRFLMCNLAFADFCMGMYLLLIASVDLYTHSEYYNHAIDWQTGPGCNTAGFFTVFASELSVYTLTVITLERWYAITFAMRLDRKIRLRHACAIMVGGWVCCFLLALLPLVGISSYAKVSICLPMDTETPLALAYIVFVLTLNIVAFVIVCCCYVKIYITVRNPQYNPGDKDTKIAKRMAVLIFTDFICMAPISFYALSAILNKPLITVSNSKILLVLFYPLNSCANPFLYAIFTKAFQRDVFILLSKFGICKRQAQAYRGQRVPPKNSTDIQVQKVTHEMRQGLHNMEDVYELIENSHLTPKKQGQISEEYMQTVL
Procedure, shortened: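 TSHR-HEK293 cells were plated and held 18 h at 37C/5% CO2, then given compound plus Ro20-1724 and stimulated with TSH at 1.5 ng/mL final. After 30 min at room temperature, cAMP was detected with cAMP-d2/anti-cAMP-cryptate (1 h) by fluorescence.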

[19] = qHTS assay to identify small molecule agonists of the androgen receptor (AR) signaling pathway in the presence of an antagonist - cell viability counter screen (AID 1259379); note: nearly all actives have a fitted effect of over 25% in size; note: potency is the fitted concentration of half-maximal effect
Procedure, shortened: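 Cytotoxicity is assessed by CellTiter-Fluor in MDA-kb2 cells carrying an MMTV-driven luciferase reporter. Cells receive 3.0uM nilutamide plus compounds at 15 concentrations and incubate 16 hr at 37C without CO2 before fluorescence reading.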

Row | Structure (SMILES) | Potency [1] | Potency [2] | Potency [3] | Potency [4] | Potency [5] | Potency [6] | Potency [7] | Potency [8] | Potency [9] | Potency [10] | Potency [11] | Potency [12] | Potency [13] | Potency [14] | Potency [15] | Potency [16] | outcome [17] | Potency [18] | Potency [19]
1 | CCCN(CCC)c1c([N+](=O)[O-])cc(C(F)(F)F)c(N)c1[N+](=O)[O-] | 60.9 µM (active) | 60.9 µM (active) | 54.3 µM (active) | inactive | 60.9 µM (active) | 48.4 µM (active) | 60.9 µM (active) | inactive | 21.6 µM (active) | 21.6 µM (active) | 30.5 µM (active) | inactive |  |  |  |  |  |  | 
2 | C[C@H]1[C@H]2CC[C@H]3[C@@H]4CC=C5C[C@@H](N(C)C)CC[C@]5(C)[C@H]4CC[C@]23CN1C | inactive | inactive |  | inactive | inactive | inactive |  | inactive | inactive | inactive | inactive |  | inactive | inactive | inactive | inactive | inactive | inactive | 
3 | CCc1oc2ccccc2c1C(=O)c1cc(Br)c(O)c(Br)c1 | inactive | inactive |  | inactive | inactive | inactive | inactive | inactive | inactive |  | inactive |  | inactive |  |  | inactive |  | inactive | inactive
4 | CNC(=O)c1ccccc1 | inactive | inactive | inactive | inactive |  | inactive | inactive | inactive | inactive | inactive | inactive |  |  | inactive |  |  | inactive | inactive | inactive
5 | O=C1c2ccccc2Cc2ccccc21 | inactive | inactive | inactive | 6.16 µM (active) |  | 6.91 µM (active) |  | inactive | inactive | inactive | inactive | inactive |  | inactive |  |  | inactive | inactive | inactive
6 | CCCCCCCC[P+](CCCCCCCC)(CCCCCCCC)CCCCCCCC | 21.6 µM (active) | 4.3 µM (active) | 0.43 µM (active) | inactive | 34.2 µM (active) | 12.1 µM (active) | 17.1 µM (active) | inactive | 0.483 µM (active) | 8.58 µM (active) | 10.8 µM (active) |  |  |  |  |  | inactive | 68.2 µM (active) | 2.42 µM (active)
7 | Cc1cccc2c1cc1ccc3cccc4ccc2c1c34 | inactive | inactive | inactive | inactive | inactive | inactive | inactive | inactive | inactive | inactive | inactive | inactive |  |  |  |  |  |  | 
8 | Clc1ccc(C(Cn2ccnc2)OCc2ccc(Sc3ccccc3)cc2)c(Cl)c1 (stereo not given) | inactive | inactive | inactive | inactive |  | inactive | inactive | inactive |  | inactive | inactive |  |  | inactive | inactive |  | inactive | inactive | inactive
9 | C[C@]12CCC(=O)C=C1CC[C@@H]1[C@@H]2[C@@H](O)C[C@@]2(C)[C@H]1CC[C@]2(O)C(=O)COC(=O)CCC(=O)O | inactive | inactive | inactive | inactive | inactive | inactive |  | inactive | inactive | inactive | inactive | inactive |  | inactive | inactive |  | inactive | inactive | inactive
10 | CN(C)c1ccc(SC#N)cc1 | inactive | inactive | inactive | inactive |  | inactive |  | inactive | 48.6 µM (active) | 54.5 µM (active) |  |  |  | inactive |  |  | inactive | inactive | 
11 | C[C@H](CCC(=O)O)[C@H]1CC[C@H]2[C@@H]3CC[C@@H]4C[C@H](O)CC[C@]4(C)[C@H]3CC[C@]12C | inactive | inactive | inactive | inactive | inactive | inactive | inactive | inactive |  | 48.4 µM (active) and 48.6 µM (active) | 19.3 µM (active) | inactive |  |  |  |  |  |  | inactive
12 | Cc1ccc2oc(CN(Cc3ccccc3)C(=O)Nc3c(F)cc(F)cc3F)c(-c3ccc(Cl)cc3)c2c1 | inactive | inactive | inactive | inactive |  | inactive | inactive | inactive | inactive | inactive | inactive | inactive |  | inactive |  |  |  | inactive | 
13 | CN(C/C=C/C#CC(C)(C)C)Cc1cccc2ccccc12 | inactive | inactive |  | inactive | inactive | inactive | inactive | inactive | inactive | 26.6 µM (active) | 29.8 µM (active) |  | inactive |  |  |  | inactive | inactive | inactive
14 | CC1=NC(C)OC1C (stereo not given) | inactive | inactive | inactive | inactive | inactive | inactive |  | inactive |  | inactive | inactive |  |  |  |  | inactive | inactive | inactive | inactive
15 | CCOC(=O)O[C@H](C)OC(=O)c1ccc2c(c1)cc(C(=O)NC1CCN(C(C)C)CC1)n2Cc1cc(-c2ccc(Cl)s2)on1 | 64.1 µM (active) | 40.4 µM (active) | 64.1 µM (active) | inactive | 50.9 µM (active) | 12.8 µM (active) | 20.3 µM (active) | inactive | 9.05 µM (active) | 20.3 µM (active) | 22.7 µM (active) | inactive |  |  |  |  |  | 64.1 µM (active) | 45.4 µM (active)
16 | CCCCCCCCOC(=O)c1ccc(O)cc1 | inactive | inactive | inactive | inactive | inactive | inactive | inactive | inactive |  | 54.3 µM (active) and 48.6 µM (active) | 43.1 µM (active) | 54.5 µM (active) |  | inactive |  |  | inactive | inactive | 
